In the supplement of paper PMC13380429:

Columns and labels:
[1] = tested on: Vero E6 infected with SARS-CoV-2; experiment: morphology score (similarity to uninfected cells); higher = more like uninfected cells; conditions: 24 h
[2] = tested on: Vero E6 infected with SARS-CoV-2; experiment: SARS-CoV-2 infection rate relative to infected DMSO; higher = more infection, active = 60 or less; conditions: 24 h

In the case of `Clc1cc(Cl)c(OCC#CI)cc1Cl` [haloprogin] (10 µM), the morphology score [1] is reported as 0.57 and the SARS-CoV-2 infection rate [2] is reported as 32% (active).

`O=C(O)c1ccccc1O` [salicylic-acid] (10 µM) was tested, and the morphology score [1] was 0.0239 and the SARS-CoV-2 infection rate [2] was 107% (inactive).

`Nc1c2c(nc3c1CCC3)CCCC2` [ipidacrine] (10 µM) was tested, and the morphology score [1] was 0.22 and the SARS-CoV-2 infection rate [2] was 83.5% (inactive).

In the case of `Cc1nc2ccc(NC(=O)Nc3ccnc4cccnc34)cc2o1` (10 µM), the morphology score [1] is reported as 0.053 and the SARS-CoV-2 infection rate [2] is reported as 99.5% (inactive).

`Cc1cc(CCC[C@H](CC(=O)NO)C(=O)N[C@H](C(=O)N[C@H](C)c2ccccc2)C(C)(C)C)ccc1-c1ccccc1` (0.833333 µM) was tested, and the morphology score [1] was -0.0923 and the SARS-CoV-2 infection rate [2] was 102% (inactive).

`CN(NC(=O)CC(=O)NN(C)C(=S)c1ccccc1)C(=S)c1ccccc1` [elesclomol] (10 µM) was tested, and the morphology score [1] was 0.879 and the SARS-CoV-2 infection rate [2] was 19.5% (active).

For `FC(F)(F)c1ccccc1-c1cc(C(F)(F)F)c2[nH]c(C3=NOC4(CCCCC4)C3)nc2c1` (10 µM), the morphology score [1] was -0.000445 and the SARS-CoV-2 infection rate [2] was 104% (inactive).

`COC(=O)Nc1nc2cc(C(=O)c3ccccc3)ccc2[nH]1` [mebendazole] (0.833333 µM) was tested, and the morphology score [1] was -0.163 and the SARS-CoV-2 infection rate [2] was 102% (inactive).

In the case of `CO[C@H]1[C@H](O)[C@@H](O)[C@@H](O)[C@H](O)[C@@H]1O` [pinitol] (10 µM), the morphology score [1] is reported as -0.0343 and the SARS-CoV-2 infection rate [2] is reported as 114% (inactive).

In the case of `CC(=O)Nc1cccc(Nc2ncnc(N3CCC(OCc4ccc(OC(F)(F)F)cc4)CC3)n2)c1C` (10 µM), the morphology score [1] is reported as 0.184 and the SARS-CoV-2 infection rate [2] is reported as 110% (inactive).

With `CC1(C)O[C@@H]2C[C@H]3[C@@H]4CCC5=CC(=O)C=C[C@]5(C)[C@H]4[C@@H](O)C[C@]3(C)[C@]2(C(=O)CO)O1` [desonide] (10 µM) the morphology score [1] was 0.0066 and the SARS-CoV-2 infection rate [2] was 107% (inactive).

`C/C(=C(\CCOP(=O)(O)O)SC(=O)c1ccccc1)N(C=O)Cc1cnc(C)nc1N` [benfotiamine] (10 µM) was tested, and the morphology score [1] was -0.0264 and the SARS-CoV-2 infection rate [2] was 112% (inactive).

For `O=C(c1ccc(F)cc1)N1CCC[C@H](c2nc(-c3ccc(F)cc3)no2)C1` (10 µM), the morphology score [1] was 0.242 and the SARS-CoV-2 infection rate [2] was 93.5% (inactive).

For `CN1C(=O)C(Cc2c[nH]c3ccccc23)NC1=S` (stereo not drawn) [necrostatin-1] (10 µM), the morphology score [1] was 0.186 and the SARS-CoV-2 infection rate [2] was 93.5% (inactive).

`O=NN(CCCl)C(=O)NC1CCCCC1` [lomustine] (10 µM) was tested, and the morphology score [1] was -0.0183 and the SARS-CoV-2 infection rate [2] was 108% (inactive).

With `CCn1c(=O)c(-c2ccc(Cl)cc2Cl)cc2cnc(Nc3ccc(N4CCNCC4)c(F)c3)nc21` (0.833333 µM) the morphology score [1] was 0.097 and the SARS-CoV-2 infection rate [2] was 106% (inactive).

In the case of `Cc1nc2ccccc2n1Cc1ccc(Cl)cc1` [chlormidazole] (10 µM), the morphology score [1] is reported as -0.099 and the SARS-CoV-2 infection rate [2] is reported as 118% (inactive).

With `COc1cc(OC)cc(C(=O)NNC(=O)Nc2cccc3ccccc23)c1` (10 µM) the morphology score [1] was 0.0721 and the SARS-CoV-2 infection rate [2] was 105% (inactive).

With `CCC(=O)OCC(=O)[C@@]1(OC(=O)CC)[C@@H](C)C[C@H]2[C@@H]3CCC4=CC(=O)C=C[C@]4(C)[C@@]3(F)[C@@H](O)C[C@@]21C` (10 µM) the morphology score [1] was 0.138 and the SARS-CoV-2 infection rate [2] was 104% (inactive).
